ATG4B inhibitor – inhibitors of human ATG4B cysteine protease; hit rate 0.51% among 340,000; ATG4B cleavage of LC3-PLA2, NBD-HPC fluorescence, 1 h; AID 504462; inhibition, % at 8.33 µM; in the data active = inhibition above about 40%
Target sequence (Q9Y4P1 whole entry, looked up): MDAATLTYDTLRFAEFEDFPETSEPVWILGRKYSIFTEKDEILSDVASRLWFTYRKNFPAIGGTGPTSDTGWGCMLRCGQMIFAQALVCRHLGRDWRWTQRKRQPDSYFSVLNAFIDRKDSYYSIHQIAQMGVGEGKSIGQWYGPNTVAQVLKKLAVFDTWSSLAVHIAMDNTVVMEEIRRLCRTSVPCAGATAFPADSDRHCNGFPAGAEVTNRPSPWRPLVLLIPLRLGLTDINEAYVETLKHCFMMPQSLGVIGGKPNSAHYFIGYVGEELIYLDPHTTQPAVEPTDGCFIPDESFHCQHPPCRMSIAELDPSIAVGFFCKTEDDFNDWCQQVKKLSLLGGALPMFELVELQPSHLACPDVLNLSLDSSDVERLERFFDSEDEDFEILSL
SKKanGAS inh – blocks kanamycin growth of S. pyogenes SKKanGAS strain; BacTiter-Glo, 6 h; inhibition, % at 7.5 µM; hit rate 1.3% among 300,000; AID 1662;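 active = mean replicate score, as percent of positive control median, at least 50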;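 note: strain carries kanamycin resistance gene driven by streptokinase promoter and grows in 40 µg/ml kanamycin; loss of luminescence reflects streptokinase promoter inhibition or plain growth inhibition; 0% = median of DMSO wells and 100% = positive control at its reference dose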
PfHsp90 set2 – growth inhibition of yeast expressing Plasmodium Hsp90. S. cerevisiae expressing PfHsp90, BacTiter-Glo ATP, 48 h; yeast lacking PDR1 and PDR3 efflux regulators. inhibition, % at 9.4 µM. hit rate 0.32% among 310,000;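 active = every replicate shows inhibition above about 80%, whatever the replicate mean, limit read from the data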;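 note: 0% = DMSO neutral controls and 100% = 20 µM radicicol positive controls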
tim23-1 inh – growth inhibitors of tim23-1 mutant yeast | S. cerevisiae tim23-1 growth, BacTiter-Glo luminescence, 24 h | inhibition, % at 20 µM | hit rate 1.3% among 330,000 | AID 463212;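 active = growth inhibition of the mutant yeast at or above 50%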;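 note: temperature-sensitive mutant grown at 25 °C; plate controls were DMSO-treated mutant yeast for no effect and medium wells lacking yeast for full effect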
tim10-1 inh – growth inhibitors of tim10-1 mutant yeast | S. cerevisiae tim10-1 ts strain growth, BacTiter-Glo, 24 h | inhibition, % at 20 µM | hit rate 2.2% among 330,000 | AID 463190;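 active = inhibition of at least 40%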;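 note: mutant grown at 25 °C; 0% = DMSO wells with yeast and 100% = wells holding no yeast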
TIM10 inh – inhibits growth of TIM10 yeast strain | inhibition, % at 10 µM | hit rate 1.4% among 330,000 | S. cerevisiae TIM10 strain growth, BacTiter-Glo luminescence, 24 h;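 active = inhibition of 40% or more at the single tested concentration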;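 note: wild-type TIM10 isogenic control strain grown at permissive 25 °C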
ATG4B conf – confirmation of human ATG4B inhibitors; inhibition, % at 8.33 µM; hit rate 92% among 320; shares compounds with ATG4B inhibitor; ATG4B protease fluorescent substrate cleavage assay; in the data active = inhibition above about 39%
PLA2 ctr – PLA2 (human) inhibition in ATG4B counter-screen; shares compounds with ATG4B inhibitor; purified PLA2, NBD-C6-HPC fluorescence, 45 min; inhibition, % at 8.33 µM; hit rate 66% among 1,600; in the data active = inhibition above about 50%
Target sequence (P04054 whole entry, looked up): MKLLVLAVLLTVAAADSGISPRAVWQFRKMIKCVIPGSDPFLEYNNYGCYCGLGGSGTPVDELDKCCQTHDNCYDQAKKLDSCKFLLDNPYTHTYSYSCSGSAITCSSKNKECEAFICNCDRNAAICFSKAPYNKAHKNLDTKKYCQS
* hit, by the source's call; . = not tested or not shown; ! = a repeat was not active. Sampled rows, rich in hits. Any-hit rate of the full collection: about 4.7%.

SMILES	ATG4B inhibitor	SKKanGAS inh	PfHsp90 set2	tim23-1 inh	tim10-1 inh	TIM10 inh	PLA2 ctr	others
COc1ccc(-c2cc(C(=O)N3CCN(c4ccccc4O)CC3)c3ccccc3n2)cc1	5	.	-10	0	-10	0	.
Cc1nn2c(COc3ccc(NC(=O)c4ccccc4Cl)cc3)nnc2c2ccccc12	43*	87*	-4	12	21	15	39
CCOC(=O)c1c(N)sc(C(=O)Nc2ccccc2F)c1C	-2	5	-52	30	-39	13	.
COc1cccc(/C=N/NC(=O)c2[nH]c(C)c(C(=O)N/N=C/c3cccc(OC)c3O)c2C)c1O	62*	0	-98	7	16	-103	24	ATG4B conf=33
COC(=O)c1ccc(CSc2nc3ccc(Cl)cc3[nH]2)o1	4	-1	-12	30	20	12	.
Cc1ccc(S(=O)(=O)CCC(=O)Nc2nc(-c3ccccn3)cs2)cc1	-59	.	-49	13	9	-12	.
CC1(c2ccccc2)CC2CC(c3ccccc3)N1O2 (stereo unspecified)	3	-10	.	19	16	7	.
O=C(N/N=C/c1ccc2c(c1)OCO2)c1ccn(Cc2ccc(Cl)cc2)n1	-6	.	19	-3	3	-9	.
Cc1cc(S(=O)(=O)N2CCN(c3c(C)cccc3C)CC2)ccc1F	49*	29	1	22	20	-2	52*
Nc1nn(-c2ccccc2)c(N)c1N=Nc1ccccc1F	70*	0	-4	23	-30	7	72*
COc1ccc2[nH]c(=O)cc(C(=O)O)c2c1	3	3	27	5	15	6	.
COc1ccc(NC(C)C(=O)N/N=C/c2cc(Br)ccc2OC)cc1 (stereo unspecified)	-9	-2	10	-3	10	20	.
C=CCn1c(-c2oc3nc(-c4ccccc4)cc(-c4ccccc4)c3c2N)n[nH]c1=S	42*	22	-32	10	-5	3	35	ATG4B conf=70*
Cc1cccc(N2C(=O)CN(Cc3sccc3C)C2=S)c1	88*	-6	-17	40	21	31	92*
CCCOC(=O)c1c(NC(=O)CCCn2nc([N+](=O)[O-])cc2C)sc(C(=O)OC)c1C	33	26	8	12	15	16	.
O=C(O)c1cc(-c2ccco2)nc2ccc(Br)cc12	78*!	-5	-13	2	15	-7	23	ATG4B conf=65*
CCOC(=O)c1c(C)nc2sc(C(N)=O)c(N)c2c1-c1ccccc1	54*	1	-3	15	6	-12	61*
COc1ccc(-n2nc(C(=O)NCC(=O)NC3CCCC(C)C3C)c3ccccc3c2=O)c(OC)c1 (stereo unspecified)	-5	11	-15	2	-19	12	.
CCCc1nnc(SCC(=O)NC2CCCC2)n1CCOC	-14	-7	4	-7	-8	0	.
CC(C(=O)NCCc1nc2ccccc2[nH]1)n1cc([N+](=O)[O-])cn1 (stereo unspecified)	-11	-1	.	2	-2	9	.
Cn1c2ccccc2c(=O)c2ccc(-c3ccc4c(c3)OCO4)cc21	-5	21	9	5	2	4	.
CCc1nc(SCC(=O)N2CC(=O)Nc3ccccc32)c2c(C)c(C)sc2n1	71*	11	14	-6	8	7	77*
COc1cc2cc(C(=O)N3CCN(Cc4ccc5c(c4)OCO5)CC3)[nH]c2cc1OC	0	-3	-10	4	10	12	.
C/C(CCc1oc2ccccc2c1-c1ccc(C)o1)=N/O	61*	4	-25	3	21	4	64*
Nc1cc(=O)[nH]c(SCc2cccc3ccccc23)n1	5	2	-25	29	-8	11	.
SMILES	ATG4B inhibitor	SKKanGAS inh	PfHsp90 set2	tim23-1 inh	tim10-1 inh	TIM10 inh	PLA2 ctr	others
COc1ccc(C(=O)C2CN(c3ccccc3)CC2c2ccc(Cl)cc2)cc1 (stereo unspecified)	4	5	19	3	-4	4	.
O=C(NC(=S)Nc1ccccn1)c1ccc(-c2ccccc2)cc1	1	-10	7	24	26	-3	.
Cc1c(Cl)cccc1NC(=S)NCCc1ccc(C(F)(F)F)cc1	89*	12	-17	-3	29	16	94*
CC(=O)Nc1ccc(N2Cc3ccccc3C2)cc1	-8	2	12	5	-11	6	.
COc1ccc(CC(=O)Nc2ccc(S(=O)(=O)Nc3nccc(C)n3)cc2)cc1	-11	11	3	12	22	18	.
c1ccc(OCc2nnnn2-c2ccccc2)cc1	42*	-4	0	13	27	-11	-2
COCCN(C(=O)COC(=O)CNC(=O)c1cccs1)c1c(N)n(Cc2ccccc2)c(=O)[nH]c1=O	-3	-4	.	11	8	1	.
C/C(=N\NC(=S)NC(C)C)c1ccccc1	-2	12	2	20	14	7	.
COc1ccc(CC(=O)N2CCc3ccccc3C2)cc1	-5	2	-10	18	17	6	.
Cc1sc2nc3c(SC(C)C(=O)O)cc(C(=O)c4ccccc4O)cn3c(=O)c2c1C (stereo unspecified)	52*	14	-36	.	.	.	53*
CC(/C=C/C(=O)c1ccc(C)cc1)=C\c1ccccc1	6	30	10	22	21	28	.
COc1ccc(Br)cc1/C=C/C(=O)NCC(=O)O	-8	-2	-28	8	-20	-2	.
Cc1ccc(-c2cc(C(=O)O)c3sc(N4CCCCC4)nc3n2)cc1	40*	19	-3	16	19	0	-6
CCOC(=O)c1c(C)[nH]c(C)c1C(=O)CSc1nc2ccccc2c(=O)n1-c1ccc(CC)cc1	52*	14	-5	14	19	27	66*
C/C=C/c1ccc(OCC(=O)O)c(OC)c1	3	-6	-11	-2	14	11	.
CCOC(=O)c1sc(NC(=O)CCCn2nc([N+](=O)[O-])c(Cl)c2C)c(C(=O)OCC)c1C	57*	10	-5	10	-4	0	52*
COc1ccc(CCNC(=O)C2CC=CCC2C(=O)O)cc1 (stereo unspecified)	1	0	.	0	-3	15	.
COc1ccc(NC(=O)c2cccc3ccccc23)cc1	10	4	-15	2	-6	2	.
N/C(=N\OC(=O)C(c1ccccc1)c1ccccc1)c1ccncc1	-4	-2	6	17	3	2	.
Cc1ccc(N2C(=O)c3ccccc3C2Nc2cccnc2)nc1 (stereo unspecified)	-2	-2	15	45	31	24	.
